# PubChem BioAssay (NCI)
# About 83,000 compounds went through this panel and 20% of them were active in at least one assay; those are over-represented in the sample as a whole.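 Percent growth is the endpoint: 0 to 100 indicates growth inhibition (40 means 60% inhibition), 0 means no net growth, and negative values indicate cell death.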 Unmarked numbers belong to inactive results. Calls of active or inactive are those of the source. Rule for the calls: active = growth percent below 10; inactive = the rest.
# Assays:
# Test in all cases: NCI-60 one-dose screen, 48 h (100 = growth as untreated, 0 = no growth, -100 = all killed)
# Details in all cases: 10 µM unless noted
# BT-549 breast = test system: BT-549 breast
# MDA-MB-435 melanoma = test system: MDA-MB-435 melanoma
# SW-620 colon = test system: SW-620 colon
# MCF7 breast = test system: MCF7 breast
# HCT-116 colon = test system: HCT-116 colon
# HCC-2998 colon = test system: HCC-2998 colon
# KM12 colon = test system: KM12 colon
Compound,growth (BT-549 breast),growth (MDA-MB-435 melanoma),growth (SW-620 colon),growth (MCF7 breast),growth (HCT-116 colon),growth (HCC-2998 colon),growth (KM12 colon)
COc1c(Cl)ccc2c(-c3nc4cc(Cl)c(F)cc4s3)cc(=O)oc12,107%,102%,90.9%,96.2%,88.4%,108%,79.4%
CCN1CCN(c2ccc(Nc3ncc4ccc5ncn(C(C)C)c5c4n3)nc2)CC1,-24.7% (active),0.992% (active),-7.47% (active),-1.88% (active),8.77% (active),-4.57% (active),-16.9% (active)
Cc1ccccc1-n1nnc(C(=O)Nc2ccc(-c3ccccc3)cn2)c1C,50.7% [50 µM],23.8% [50 µM],69.3% [50 µM],24.3% [50 µM],31.3% [50 µM],73.9% [50 µM],53% [50 µM]
COc1ccc(NC(=O)COc2ccccc2)c(C(N)=O)c1,55.9%,-70% (active),27.1%,23.8%,25.9%,46.5%,25.2%
CCCCCCCC/C=C\CCCCCCCCOc1cccc(CC(=O)NCC[N+](C)(C)C)c1,74.4%,91.5%,96.5%,90.8%,75.2%,66.1%,57.8%
c1ccc2cc(-c3n(Cc4ccc5ccccc5n4)c4ccccc4[n+]3Cc3ccc4ccccc4n3)ccc2c1,-5.25% (active),-35.6% (active),-9.76% (active),-10.4% (active),2.75% (active),-52.7% (active),-80.8% (active)
c1ccc(-c2n(Cc3ccc4ccccc4c3)c3ccccc3[n+]2Cc2ccc3ccccc3c2)cc1,-28.2% (active),-76.4% (active),-48.5% (active),-44.2% (active),-85.4% (active),-79.3% (active),-86.8% (active)
CCCCC1COc2cccc3c(SCC(=O)N(C)c4cccc5ccccc45)cc[n+]1c23 (configuration not stated),102%,103%,105%,91.7%,82.5%,90.3%,112%
Cc1ccc(C(=O)Nc2ccccc2N)cc1,61.5%,68.3%,60%,74.8%,62.9%,77.1%,87.4%
O=C(Nc1ccccc1O)c1ccc(NS(=O)(=O)c2cccc3cccnc23)cc1,55.6%,32.6%,30%,42.3%,23.7%,57.3%,74.8%
COc1cc(NC(=O)COc2ccccc2)c(C(N)=O)cc1OC,59.5%,-77.5% (active),26.8%,17.1%,29.5%,47.1%,29.3%
CCCCCCCC/C=C\CCCCCCCCOc1cccc(CC(=O)NCC[N+]2(C)CCCC2)c1,115%,85.7%,77.9%,73.4%,76.2%,75.9%,69.2%
CCOC(=O)c1cnn(CC(O)c2ccc(F)cc2)c1NC(=O)Nc1ccccc1F (configuration not stated),80.1%,102%,101%,93.1%,89.4%,115%,94.3%
O=c1[nH]c(=O)n(Cc2ccc(F)cc2)cc1F,102% [50 µM],104% [50 µM],105% [50 µM],96.3% [50 µM],112% [50 µM],112% [50 µM],106% [50 µM]
COc1ccc(/C=C(\C#N)c2cc3ccccc3n2C)cc1,51.2%,-49.1% (active),20%,15.4%,18.2%,24.8%,16.8%
COc1ccc(/C=C2\SC(=O)N(CN3CCN(c4cc5c(cc4F)c(=O)c(C(=O)O)cn5C4CC4)CC3)C2=O)cc1,86.4%,98%,99.8%,95.2%,85.7%,104%,103%
